# A selection: hits, their analogues and other compounds. The true share with any hit is near 6.6%.
# MPTP inh: blocks calcium-induced mitochondrial swelling; isolated mouse mitochondria, Ca2+ swelling absorbance, 30 min; inhibition, % at 10 µM; hit rate 1.4% among 360,000; AID 602449;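 active means inhibition of 50% or more, scaled per plate between neutral and stimulator controls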;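 further: 0% = DMSO wells given calcium and 100% = 1 mM EGTA wells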
# Beta cell apopt: beta cell apoptosis inhibition. INS-1E cytokine-induced death, ATP luminescence, 48 h; percent of positive-control rescue, neutral wells zero. protection from apoptosis, % (test concentration not listed). hit rate 0.8% among 300,000. AID 435005;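 active means Every replicate reaches about 75%, or at least half do and their mean reaches it too, limit read from the data; inconclusive means At least half of replicates reach the limit but their mean does not; inactive means Under half of replicates reach the limit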;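 further: 0% = cytokine-treated negative control wells and 100% = positive control rescue; higher means more ATP so stronger rescue from cytokine killing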
# CSC inhib: cancer stem cell inhibition; cancer stem cell-like cells viability, luminescence; inhibition, % at 7.5 µM; AID 2717; hit rate 1.1% among 300,000; in the data active means inhibition above about 75%; inconclusive means no clear call, values can overlap the other calls; tested in HMLE shEcad cells
# GRIN3A LBD mod: modulators (binders) of human NR3A ligand-binding domain | hit rate 2.5% among 340,000 | Tm shift relative to glycine control, % at 25 µM | NR3A LBD differential scanning fluorimetry, Tm shift; 0% = protein alone, 100% = glycine-bound protein;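 active means melting temperature shift of at least 10% of the positive control shift, at one fixed dose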
# Mdm2 MdmX PPI: disrupts the human Mdm2-MdmX interaction; O15151+Q00987; SaOS-2 split-luciferase Mdm2/MdmX complementation, luminescence; inhibition, % at 8 µM; hit rate 3% among 330,000; AID 485346;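 active means inhibition of at least 50% at 8 µM in the primary screen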
# Gli-Sufu block: Gli-Sufu pathway antagonism; inhibition, % at 5 µM; Sufu-KO-LIGHT fibroblasts, Gli luciferase reporter luminescence; hit rate 0.74% among 340,000;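 active means inhibition above about 55%, limit read from the data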;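 further: 0% = DMSO-treated cells and 100% = wells with medium but no cells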
# MPTP counter: mitochondrial membrane potential, counter-screen; shares compounds with MPTP inh; isolated mitochondria, Rhodamine 123 fluorescence; inhibition, % at 10 µM; hit rate 78% among 5,000; AID 624504; in the data active means inhibition above about 22%;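 further: 0% = DMSO vehicle and 100% = positive control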
# MPTP swell DR: dose response confirmation of mitochondrial permeability transition pore inhibitors; isolated mitochondria swelling, absorbance; hit rate 58% among 780; IC50, µM; AID 651561; shares compounds with MPTP inh; in the data active means IC50 below about 20 µM
# MPTP counter DR: active in counter-screen for permeability transition pore inhibitors | isolated mitochondria counterscreen, fluorescence read-out | hit rate 49% among 780 | shares compounds with MPTP inh | AID 651564 | IC50, µM; in the data active means IC50 below about 80 µM
# Numbers without * were called inactive; ? = inconclusive; · = no result shown.
SMILES,MPTP inh,Beta cell apopt,CSC inhib,GRIN3A LBD mod,Mdm2 MdmX PPI,Gli-Sufu block,MPTP counter,others
CN(Cc1cn(C)nc1-c1ccc(Oc2ccccc2)cc1)Cc1cnc2ccccn12,69*,19,5,-5,23,26,57*,
Cc1noc(C)c1S(=O)(=O)N1CCCCC1c1cc(C(=O)Nc2cccc3c2CCCC3)no1 (stereo not drawn),0,·,·,·,·,·,·,
CCOc1ccc2nc(Cl)c(C3CC(c4ccco4)=NN3S(=O)(=O)c3ccccc3)cc2c1 (stereo not drawn),1,2,-2,0,-16,6,·,
N#C/C(=C(/O)c1cccc(F)c1)c1nc2ccccc2s1,87*,17,36,1,0,-47,86*,
CNCCC=C1c2ccccc2CCc2ccccc21,86*,3,9,0,46,7,-9,MPTP swell DR=6*;MPTP counter DR=>80
CCOc1ccc(C(=O)Nc2cccc([N+](=O)[O-])c2)cc1Br,80*,1,13,27*,-3,-9,69*,
Cc1onc(-c2ccccc2)c1C(=O)OCC(=O)Nc1ccc(OC(F)(F)F)cc1,86*,4,·,12*,9,0,91*,
COc1ccn(C2CCCCO2)c(=O)n1 (stereo not drawn),0,·,·,-1,·,5,·,
CCC(C)c1ccccc1NC(=O)c1cc2cccc([N+](=O)[O-])c2[nH]1 (stereo not drawn),61*,-4,5,-2,0,2,66*,
O=C(CCc1nnc2ccc(NCc3ccco3)nn12)N1CCN(c2ccc(F)cc2)CC1,-1,0,-11,-1,9,-8,·,
CC1=NN(c2ccc(Cl)cc2)C(=O)C1C(c1ccccc1O)c1c(C)[nH]n(-c2ccc(Cl)cc2)c1=O (stereo not drawn),88*,12,38,255*,31,12,24*,
CCOc1ccc(Br)cc1CC(=O)O,-1,·,-10,-7,22,0,·,
CCOC(=O)c1sc(NC(=O)C2CCC2)cc1C,4,-1,-2,-2,-19,-31,·,
O=C(NC(Cc1ccccc1)c1nc2ccccc2[nH]1)c1cccc([N+](=O)[O-])c1 (stereo not drawn),65*,3,16,-7,5,-6,65*,
CC(C)(C)n1nnnc1C(c1cccnc1)N1CCN(c2cccc(C(F)(F)F)c2)CC1 (stereo not drawn),-1,0,-15,0,28,-8,·,
CCCc1ccc(C(C)NC(=S)NCc2ccc(F)cc2)cc1 (stereo not drawn),64*,10,30,9,12,-8,91*,
O=C(CN1C(=O)C(c2ccc(F)cc2)=NC12CCCC2)Nc1ccc(F)cc1,60*,32,4,-4,14,41,53*,
CCn1c(-c2ccccc2)ccc(C#N)c1=O,1,4,-3,0,-29,6,·,
C/C(=N\NC(=O)c1c(Cl)cnn1C)c1cccc(NC(=O)c2ccc(C)cc2)c1,3,3,-6,2,14,-37,·,
O=C1c2ccc(Oc3ccc([N+](=O)[O-])cc3)cc2C(=O)N1c1ccncc1,87*,-3,-20,-1,3,1,79*,
COc1ccc(C(=O)Oc2c(C)occc2=O)cc1OC,3,-4,-9,0,16,4,·,
Cc1cc(OCC(=O)Nc2ccncc2)c(C)cc1Br,98*,-8,-13,-3,-1,-4,84*,
Cc1ccc(-c2csc3nc(-c4ccncc4)[nH]c(=O)c23)cc1,98*,18,10,1,18,26,19,MPTP swell DR=3*;MPTP counter DR=<2.5*
CCCCCCc1cc2cc(C(=O)NC)c(=N)oc2cc1O,96*,13,35,-7,50,14,91*,
